From the supplement of paper PMC10849652
Of roughly 7,900 targets only a part is listed; those with a hit were picked by preference. About 0.6% of all pairs of compound and target were hits. A number with no mark means an inactive call.

What was measured:
Assay in all cases: log2 fold change, soluble protein after heating vs DMSO (PISA); higher = thermal stabilisation; K562 cells, 10 uM, 30 min; active = over 0.2 and 3.5 SD of the protein, either way, in both replicates (recomputed)
[1] = compound: CC1=C2C(=CC=C1)N=C(N(C2=O)C3=CC=CC=C3C)CN4C=NC5=C(N=CN=C54)N
Procedure, shortened: (§1)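 Values are thermal stability changes relative to control samples and are taken from duplicates. They are stated as log2 fold changes. Before quantification by TMTpro 16plex LC-MS/MS with equalised channel sums, K562 cells at 2×10^6 cells/mL were treated with 10 μM compound for 30 min, heated in aliquots for 3 min across 48°C-58°C, pooled, extracted in PBS with 0.5% NP-40 at 4°C, and centrifuged at 21,000xg for 90 min to give the soluble supernatant.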

[2] = compound: C1=CC=C(C=C1)[C@H](COC2=CC3=C(C=C2)NC(=O)N3)NC(=O)C4=CC=CN(C4=O)CC5=CC(=C(C=C5)F)F
Procedure, shortened: as §1

[3] = compound: Cc1sc2c(c1C)C(c1ccc(Cl)cc1)=N[C@@H](CC(=O)OC(C)(C)C)c1nnc(C)n1-2
Procedure, shortened: as §1

[4] = compound: CC1=C(SC2=C1C(=N[C@H](C3=NN=C(N32)C)CC(=O)N)C4=CC=C(C=C4)Cl)C
Procedure, shortened: as §1

[5] = compound: c1ccc([C@@H]2C[C@H]2NC2CCNCC2)cc1
Procedure, shortened: as §1

Chain of UniProt Q4LDG9 (Q4LDG9 whole entry, looked up): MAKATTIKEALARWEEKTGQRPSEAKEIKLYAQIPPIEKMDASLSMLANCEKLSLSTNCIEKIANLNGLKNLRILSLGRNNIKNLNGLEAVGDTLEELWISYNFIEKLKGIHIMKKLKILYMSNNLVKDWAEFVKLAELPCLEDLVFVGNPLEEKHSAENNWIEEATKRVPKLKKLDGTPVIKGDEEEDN
Chain of UniProt A1L3X0 (A1L3X0 whole entry, looked up): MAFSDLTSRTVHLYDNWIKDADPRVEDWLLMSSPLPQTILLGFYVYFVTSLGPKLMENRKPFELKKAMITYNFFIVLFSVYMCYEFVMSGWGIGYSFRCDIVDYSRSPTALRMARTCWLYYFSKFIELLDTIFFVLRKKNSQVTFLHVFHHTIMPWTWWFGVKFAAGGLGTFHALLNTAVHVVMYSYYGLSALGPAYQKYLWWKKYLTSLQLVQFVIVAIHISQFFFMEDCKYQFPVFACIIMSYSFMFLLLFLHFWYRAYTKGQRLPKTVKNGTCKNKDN
Chain of UniProt Q04637 (Q04637 whole entry, looked up): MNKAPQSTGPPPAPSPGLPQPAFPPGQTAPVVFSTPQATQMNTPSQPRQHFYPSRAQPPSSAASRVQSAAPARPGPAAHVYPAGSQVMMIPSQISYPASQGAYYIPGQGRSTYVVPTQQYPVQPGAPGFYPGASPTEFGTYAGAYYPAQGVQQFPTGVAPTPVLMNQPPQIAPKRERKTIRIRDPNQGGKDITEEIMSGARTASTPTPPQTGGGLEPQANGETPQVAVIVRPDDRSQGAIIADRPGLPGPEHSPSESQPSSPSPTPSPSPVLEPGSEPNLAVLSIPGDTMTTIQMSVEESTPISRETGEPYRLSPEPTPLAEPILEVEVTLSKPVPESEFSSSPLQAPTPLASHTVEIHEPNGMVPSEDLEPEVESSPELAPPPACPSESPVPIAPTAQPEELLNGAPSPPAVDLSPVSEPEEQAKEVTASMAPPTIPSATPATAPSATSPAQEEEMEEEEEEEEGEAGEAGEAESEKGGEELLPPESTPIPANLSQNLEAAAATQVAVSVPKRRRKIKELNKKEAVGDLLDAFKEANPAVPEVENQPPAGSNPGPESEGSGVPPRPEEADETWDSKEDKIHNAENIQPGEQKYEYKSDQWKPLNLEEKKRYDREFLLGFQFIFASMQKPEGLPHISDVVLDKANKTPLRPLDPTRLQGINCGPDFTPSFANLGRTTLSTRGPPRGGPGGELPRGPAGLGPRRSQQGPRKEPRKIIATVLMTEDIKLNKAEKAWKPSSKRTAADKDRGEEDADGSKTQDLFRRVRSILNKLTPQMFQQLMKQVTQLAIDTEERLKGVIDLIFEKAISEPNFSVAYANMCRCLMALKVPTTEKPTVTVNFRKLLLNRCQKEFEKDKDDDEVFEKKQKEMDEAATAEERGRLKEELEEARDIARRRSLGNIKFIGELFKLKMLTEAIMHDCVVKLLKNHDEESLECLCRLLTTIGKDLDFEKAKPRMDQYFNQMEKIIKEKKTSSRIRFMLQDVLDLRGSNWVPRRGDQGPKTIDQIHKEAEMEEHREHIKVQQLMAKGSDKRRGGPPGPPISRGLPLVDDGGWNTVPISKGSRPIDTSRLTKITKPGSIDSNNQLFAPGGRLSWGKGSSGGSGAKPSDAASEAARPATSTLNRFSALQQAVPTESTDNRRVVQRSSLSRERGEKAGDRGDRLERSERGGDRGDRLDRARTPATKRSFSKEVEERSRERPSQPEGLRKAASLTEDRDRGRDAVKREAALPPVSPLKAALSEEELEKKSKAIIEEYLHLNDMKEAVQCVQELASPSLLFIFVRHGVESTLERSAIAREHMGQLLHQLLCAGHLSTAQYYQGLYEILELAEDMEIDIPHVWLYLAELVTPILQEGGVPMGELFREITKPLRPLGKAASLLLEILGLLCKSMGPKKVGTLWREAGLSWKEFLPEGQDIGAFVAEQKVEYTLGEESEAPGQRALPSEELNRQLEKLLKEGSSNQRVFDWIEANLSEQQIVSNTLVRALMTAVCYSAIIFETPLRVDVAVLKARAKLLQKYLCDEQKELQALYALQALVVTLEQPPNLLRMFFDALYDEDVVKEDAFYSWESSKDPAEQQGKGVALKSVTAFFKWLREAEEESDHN
Chain of UniProt Q9NZJ5 (Q9NZJ5 whole entry, looked up): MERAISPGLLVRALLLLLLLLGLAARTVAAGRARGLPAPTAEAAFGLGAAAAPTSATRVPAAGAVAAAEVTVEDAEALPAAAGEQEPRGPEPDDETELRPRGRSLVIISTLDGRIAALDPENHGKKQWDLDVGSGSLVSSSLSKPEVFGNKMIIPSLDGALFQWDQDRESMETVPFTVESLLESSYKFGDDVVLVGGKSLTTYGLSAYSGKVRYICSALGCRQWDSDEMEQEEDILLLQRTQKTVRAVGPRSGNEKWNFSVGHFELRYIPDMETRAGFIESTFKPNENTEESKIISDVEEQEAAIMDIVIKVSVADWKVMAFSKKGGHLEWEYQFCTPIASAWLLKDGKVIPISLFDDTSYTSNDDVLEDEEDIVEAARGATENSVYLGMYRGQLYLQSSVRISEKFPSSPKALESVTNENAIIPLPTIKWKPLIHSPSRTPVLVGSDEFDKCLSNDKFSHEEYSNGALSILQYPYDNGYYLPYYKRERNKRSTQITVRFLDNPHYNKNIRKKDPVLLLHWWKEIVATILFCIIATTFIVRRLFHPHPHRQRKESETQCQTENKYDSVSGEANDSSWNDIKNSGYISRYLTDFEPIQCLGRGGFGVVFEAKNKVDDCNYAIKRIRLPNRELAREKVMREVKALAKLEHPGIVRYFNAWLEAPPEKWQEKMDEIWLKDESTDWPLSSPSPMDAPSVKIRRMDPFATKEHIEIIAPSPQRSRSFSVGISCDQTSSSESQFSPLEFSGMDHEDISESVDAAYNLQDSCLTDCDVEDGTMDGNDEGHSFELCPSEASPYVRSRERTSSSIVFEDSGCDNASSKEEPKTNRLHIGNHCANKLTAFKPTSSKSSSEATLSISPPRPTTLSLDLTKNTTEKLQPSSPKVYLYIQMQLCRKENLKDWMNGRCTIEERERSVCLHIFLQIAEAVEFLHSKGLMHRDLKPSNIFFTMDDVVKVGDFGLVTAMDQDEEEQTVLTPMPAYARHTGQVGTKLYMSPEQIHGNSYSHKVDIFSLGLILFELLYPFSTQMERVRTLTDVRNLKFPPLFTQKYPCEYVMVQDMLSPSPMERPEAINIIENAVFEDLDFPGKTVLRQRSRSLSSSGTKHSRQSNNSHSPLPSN
Chain of UniProt Q8NBI2 (Q8NBI2 whole entry, looked up): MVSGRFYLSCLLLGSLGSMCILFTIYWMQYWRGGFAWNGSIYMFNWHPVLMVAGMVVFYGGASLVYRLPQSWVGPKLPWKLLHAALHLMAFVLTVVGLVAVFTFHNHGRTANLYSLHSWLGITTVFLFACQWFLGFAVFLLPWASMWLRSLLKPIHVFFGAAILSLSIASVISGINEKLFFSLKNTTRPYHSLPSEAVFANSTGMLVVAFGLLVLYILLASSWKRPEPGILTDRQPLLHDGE
Chain of UniProt Q8TEH3 (Q8TEH3 whole entry, looked up): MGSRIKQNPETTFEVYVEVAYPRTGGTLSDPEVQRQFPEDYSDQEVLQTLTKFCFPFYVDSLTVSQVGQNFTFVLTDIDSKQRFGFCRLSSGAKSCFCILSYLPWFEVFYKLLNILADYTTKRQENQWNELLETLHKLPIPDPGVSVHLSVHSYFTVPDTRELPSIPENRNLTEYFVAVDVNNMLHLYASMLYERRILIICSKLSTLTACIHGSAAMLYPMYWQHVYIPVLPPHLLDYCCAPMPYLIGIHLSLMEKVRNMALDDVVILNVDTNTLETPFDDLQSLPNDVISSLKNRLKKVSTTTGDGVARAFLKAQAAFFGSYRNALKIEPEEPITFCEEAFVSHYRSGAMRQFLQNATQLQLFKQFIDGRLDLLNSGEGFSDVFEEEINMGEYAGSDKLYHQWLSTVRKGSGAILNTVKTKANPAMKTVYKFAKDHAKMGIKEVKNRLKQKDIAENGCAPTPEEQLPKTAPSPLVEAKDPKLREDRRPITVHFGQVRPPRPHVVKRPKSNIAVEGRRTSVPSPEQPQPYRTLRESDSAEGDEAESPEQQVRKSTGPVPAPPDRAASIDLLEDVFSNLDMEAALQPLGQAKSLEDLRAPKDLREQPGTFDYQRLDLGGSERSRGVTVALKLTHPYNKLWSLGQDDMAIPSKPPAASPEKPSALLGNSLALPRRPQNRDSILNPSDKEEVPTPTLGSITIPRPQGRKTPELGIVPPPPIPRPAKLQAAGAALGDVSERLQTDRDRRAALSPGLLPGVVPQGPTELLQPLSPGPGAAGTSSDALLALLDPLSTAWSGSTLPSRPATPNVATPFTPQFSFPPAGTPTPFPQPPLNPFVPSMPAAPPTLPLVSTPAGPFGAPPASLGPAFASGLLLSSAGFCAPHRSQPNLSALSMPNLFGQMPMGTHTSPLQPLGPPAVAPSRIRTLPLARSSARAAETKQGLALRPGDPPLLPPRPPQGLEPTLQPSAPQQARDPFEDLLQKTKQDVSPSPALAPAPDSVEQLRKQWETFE
Chain of UniProt Q07973 (Q07973 whole entry, looked up): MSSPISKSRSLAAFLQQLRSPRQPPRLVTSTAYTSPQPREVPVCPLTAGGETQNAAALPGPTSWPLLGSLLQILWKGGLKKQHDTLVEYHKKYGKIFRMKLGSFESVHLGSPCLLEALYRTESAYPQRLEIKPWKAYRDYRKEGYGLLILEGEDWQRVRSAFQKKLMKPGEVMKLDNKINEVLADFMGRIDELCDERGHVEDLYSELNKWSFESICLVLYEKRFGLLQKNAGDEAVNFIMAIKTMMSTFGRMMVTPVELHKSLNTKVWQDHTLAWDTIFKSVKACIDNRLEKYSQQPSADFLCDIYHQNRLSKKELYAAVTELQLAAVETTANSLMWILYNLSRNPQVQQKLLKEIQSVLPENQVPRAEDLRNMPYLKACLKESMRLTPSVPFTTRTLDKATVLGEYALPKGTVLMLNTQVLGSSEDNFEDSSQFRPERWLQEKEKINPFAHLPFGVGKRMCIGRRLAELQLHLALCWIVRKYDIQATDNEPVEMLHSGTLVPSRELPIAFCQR

Target	log2 fold change [1]	log2 fold change [2]	log2 fold change [3]	log2 fold change [4]	log2 fold change [5]
FAM135A (UniProt Q9P2D6)	0.106				
DENND1A isoform 6 (UniProt Q8TEH3)	0.146	0.152	0.284		
DHRS13 (UniProt Q6UX07)	0.099		0.218	0.084	-0.14
DOP1A (UniProt Q5JWR5)	0.049	0.203			
DDX11 (UniProt Q96FC9)	0.335	-0.068	0.059		
EHBP1 (UniProt Q8NDI1)			0.041	-0.163	0.229
ENTR1 (UniProt Q96C92)	0.191				
ERF (UniProt P50548)			-0.515		
EIF4G1 (UniProt Q04637)	0.011		0.098	-0.032	-0.028
FADS1 (UniProt F5GYH4)	-0.02	-0.216	-0.036		
CTNNBL1 (UniProt Q8WYA6)	0.17	0.029			
DNAL1 (UniProt Q4LDG9)	-0.264	0.146		0.086	0.03
ELAC1 (UniProt Q9H777)	0.146			0.123	0.059
EIF2AK3 (UniProt Q9NZJ5)		-0.473	-0.196	-0.027	0.059
DCP2 (UniProt Q8IU60)	-0.044		0.077	-0.121	0.068
ELF1 (UniProt P32519)			0.017	0.008	0.007
EEF2K (UniProt O00418)	0.145			0.001	-0.082
EID1 (UniProt Q9Y6B2)			-0.135		

Target	log2 fold change [1]	log2 fold change [2]	log2 fold change [3]	log2 fold change [4]	log2 fold change [5]
ENTPD7 (UniProt Q9NQZ7)		0.066	0.173		
DBNL (UniProt Q9UJU6)				-0.04	-0.099
DERPC (UniProt P0CG12)	-0.015	0			
EIF4G3 isoform 3 (UniProt O43432)	0.184	-0.021	0.038	0.021	-0.06
DLK1 (UniProt P80370)	0.198			0.065	0.051
CYB561A3 isoform 2 (UniProt Q8NBI2)		0.033	-0.075	-0.009	0.002
FAM207A (UniProt Q9NSI2)	0.001	0.107	0.021		
ELOVL7 (UniProt A1L3X0)			-0.066	0.077	-0.01
DDX27 (UniProt Q96GQ7)	-0.157		0.12	-0.197	-0.046
CWF19L2 (UniProt Q2TBE0)			0.028	-0.169	0.135
EDRF1 (UniProt Q3B7T1)		0.043		0.245	-0.061
ELMO1 (UniProt Q92556)	0.026	-0.085			
EIF3J isoform 2 (UniProt O75822)	0.25	0.092	0.049		
DNM2 isoform 4 (UniProt P50570)		0.015		0.065	-0.022
F2RL3 (UniProt Q96RI0)	0.06		-0.197	0.175	0.032
DCAF16 (UniProt Q9NXF7)	0.079	0.06	0.032	0.056	-0.032
CYP24A1 (UniProt Q07973)	-0.175	0.17	0.266		
